In the library only some 15% were active in any assay of this set; here they are far more common.
Sm TGR block – blocks Schistosoma mansoni thioredoxin glutathione reductase; Q962Y6; 360,000 tested, 3% active; purified TGR, DTNB reduction, TNB absorbance 405 nm; Potency, µM (series often up to 114 µM), inactives show at the top dose activity change, negative = inhibition, actives largely listed as inhibitors; also: potency is read from the fitted curve at half-maximal effect; % is scaled to controls: 0 for no effect and ±100 for the full control effect; nearly all actives have a fitted effect of over 60% in size
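Kinetic colorimetric format: TGR-catalysed, NADPH-driven DTNB reduction monitored via TNB absorbance. Enzyme dispensed at 20 nM; compound exposure 15 min at room temperature before reaction start.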
Pf growth 48h – inhibits P. falciparum growth in the first generation, 48 h; P. falciparum luciferase growth in erythrocytes, 48 h; Potency, µM (titrated, usually from 28.7 µM), for the others: top-dose activity change, negative = inhibition, usual class: inhibitors; 310,000 tested, 5.9% active; also: potency is read from the fitted curve at half-maximal effect; % is scaled to controls: 0 for no effect and ±100 for the full control effect
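Parasite viability was followed by luminescence of a genomically integrated firefly luciferase. Cultures held 0.1% parasitemia at 2% hematocrit (final), incubated under 5% CO2 at 37 C.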
HCV inhibitor – HCV inhibition; Huh7.5.1 HCVcc-Cre infection, luciferase reporter, 44 h; Potency, µM (top dose mostly 41.8 µM), for inactives: at the top dose activity change, negative = inhibition, hits mostly inhibitors; 340,000 tested, 3.4% active; also: potency is read from the fitted curve at half-maximal effect; % is scaled to controls: 0 for no effect and ±100 for the full control effect
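Cells (1,000/well) were plated 4 h before compound, then infected with HCVcc-Cre virus (~0.5 moi). After 44 h further culture, infection was read as luciferase luminescence following a 15 min substrate incubation at room temperature.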
HCMV inh – inhibitors of human cytomegalovirus; activity change, negative = inhibition, % at 57.5 µM; 410,000 tested, 4.5% active; HFF cells, HCMV-luciferase reporter, 72 h; active compounds read low; in the data active = activity change below about -60%; inconclusive = no clear call, values can overlap the other calls; inactive = above about -39%; also: % is scaled to controls: 0 for no effect and ±100 for the full control effect
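Two-dose cell screen: HFF monolayers treated with compounds and infected with luciferase-expressing HCMV at 1 PFU/cell, 72 h at 37C, then lysed for luciferase measurement.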
SARS PLP yeast – blocks SARS-CoV papain-like protease in a yeast assay; 330,000 tested, 0.19% active; S. cerevisiae expressing SARS-CoV PLpro, growth rescue; Potency, µM (series often up to 32.9 µM), inactives show at the top dose activity, positive = growth rescue, actives largely listed as activators; AID 485353; calls by dose curve; also: potency is read from the fitted curve at half-maximal effect; 0% is about no effect; nearly all actives have a fitted effect of over 55% in size
Pf growth 96h – P. falciparum growth inhibition at 96 hours | P. falciparum luciferase reporter growth, 96 h | Potency, µM (series often up to 28.7 µM), for the others: at the highest dose activity change, negative = inhibition, hits mostly inhibitors | 320,000 tested, 6.9% active; also: potency is read from the fitted curve at half-maximal effect; % is scaled to controls: 0 for no effect and ±100 for the full control effect
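P. falciparum expressing integrated firefly luciferase, in erythrocytes at 2% hematocrit, 0.05% parasitemia, incubated with compounds 96 h at 37 C, 5% CO2. Growth inhibition read as loss of luminescence; two-generation exposure targets delayed-death apicoplast inhibitors.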
Numbers without * were called inactive; ? = inconclusive; . = no result shown; [ ] = remark or other dose. Unless noted, calls follow the shape of the dose curve; as a rule, active = well fitted curve in the direction sought with a large enough effect; inconclusive = small, poorly fitted or top-dose-only effect, or another doubt; inactive = no such curve, though single readings can be large; an effect the other way counts as inactive or inconclusive.

SMILES | Sm TGR block | Pf growth 48h | HCV inhibitor | HCMV inh | SARS PLP yeast | Pf growth 96h
CCOc1ccc(C(=O)CC(C(=O)O)N2CCCCC2)cc1 (stereo not drawn) | 6.3µM* | -26% | ? | . | 4% | ?
CCN1C(=O)S/C(=C/c2ccsc2)C1=O | -8% | 31% | 2% | -31 | 8% | .
COc1ccc(NS(=O)(=O)c2cccc(NC(=O)c3ccc(S(=O)(=O)N4CCCCCC4)cc3)c2)cc1 | 1% | ? | ? | . | -13% | 13µM*
N/C(=N\N=C/c1ccc(F)cc1)N/N=C\c1ccc(F)cc1 | 15% | 0.74µM* | -21% | 12 | 3% | ?
O=c1[nH]c2ccc(NCc3ccccc3F)cc2[nH]1 | -34% | . | . | -7 | . | .
CCCOc1ccc(OC(=O)c2cn(-c3ccc(OC)cc3)c(=O)c3ccccc23)cc1 | -4% | . | . | -23 | . | .
C[C@@H](CNC1CCCCC1)OC(=O)c1ccccc1 | . | 2µM* | . | . | . | 2.6µM*
O=C(N/N=C/c1cc([N+](=O)[O-])ccc1O)NC12CC3CC(CC(C3)C1)C2 | -13% | -67% | 7% | ? | ? | 3.3µM*
Cc1ccccc1C(=O)Nc1cccc(OCc2cc(=O)n3cccc(C)c3n2)c1 | -5% | . | . | -30 | . | .
CN(C)C(=O)CN1C(=O)c2cccc3cccc1c23 | 7% | -9% | 2% | -3 | 3% | -15%
COc1ccc(NC(=O)CSC2=Nc3ccccc3N=C(c3ccc(F)cc3)C2)cc1OC | -2% | . | . | -102* | . | .
O=C(CN1CCC2(CC1)OCCO2)c1ccc2cc[nH]c2c1 | 45µM* | 34% | 15% | -66* | -1% | 21%
COc1ccc(OC)c(S(=O)(=O)N2CCC(C(=O)NCCC3=CCCCC3)CC2)c1 | -2% | 13µM* | -13% | -4 | -27% | -19%
O=C(c1ccc(CSc2nc3ccncc3[nH]2)cc1)N1CCCCC1 | -1% | 33% | 1%[8.37 µM] | 10 | -1% | 12µM*
CC(C)c1nnc(NC(=O)c2c(O)c3cccc4c3n(c2=O)CCC4)s1 | 11% | ? | ? | -96* | 3% | ?
CC1(OC(=O)CCc2ccccc2)C(=O)C=C2C=C(c3ccc(C#N)cc3)N(C(CO)CO)C=C2C1=O (stereo not drawn) | -34% | ? | 15% | -29 | 7% | ?
CC1CCCN(Cc2c(O)ccc3c2O/C(=C\c2ccco2)C3=O)C1 (stereo not drawn) | 25µM* | 2.3µM* | 34% | -14 | 11% | 3.3µM*
CCc1cc(C(=O)OC)c(NC(=O)CSc2nccn2C)s1 | 0% | -17% | 10µM* | -1 | 22% | ?
Nc1ccc(S(=O)(=O)Nc2ccccc2)cc1 | . | -8% | . | -2 | . | -1%
O=C(NNC(=S)NC(=O)c1ccccc1[N+](=O)[O-])c1ccccc1Cl | 1% | -2% | 13% | 24 | -4% | 0%
Cc1ccc(C)c(NC(=O)CN2CCSc3ccc(S(=O)(=O)N4CCCC4)cc32)c1 | -4% | . | . | 0 | . | .
COc1cccc(-c2nc(Cn3c(=O)cc(C)c4c(C)nn(-c5ccccc5)c43)c(C)o2)c1OC | 6% | . | . | -2 | . | .
O=C(c1ccccc1Br)N(Cc1ccccc1F)C1CCS(=O)(=O)C1 (stereo not drawn) | 21% | . | . | 54 | . | .
O=C(COc1ccccc1)NC1CCCCC1 | -3% | 7% | 33% | -9 | 15% | 15%

Screens (PubChem BioAssay)
